This is a sample that favours compounds with a hit; in the whole collection about 18% have one here.
LDHA inh = blocks human lactate dehydrogenase A; activity change, % (values are at about 110 or 230 µM); actives 0.15% (n = 480,000); AID 1347041; purified LDHA, NADH/diaphorase-resazurin fluorescence; active compounds read low; P00338; in the data active = activity change below about -30%; inconclusive = mostly about -25% to -30%;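 note: plate controls were DMSO wells for no effect and wells without enzyme for full effect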
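Human LDH5 at 2 nM final in Tris HCl pH 7.4 with 0.06 mM NADH and 0.2 mM pyruvate, reacted 5 minutes at room temperature. Remaining NADH coupled via diaphorase/resazurin; resorufin fluorescence read at 0 and 20 minutes, normalized to enzyme-free and DMSO wells.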
IL-1B inflam inh = inflammasome signaling inhibition, IL-1 beta readout; THP-1 LPS/ATP IL-1B secretion, AlphaLISA, 16 h; active compounds read low; activity change, % at 57.5 µM; actives 4.7% (n = 360,000); AID 743279; in the data active = activity change below about -50%; inconclusive = mostly about -30% to -49%
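THP-1 cells pretreated 1 hr with compounds (up to 57.5 uM final), then stimulated with LPS (250 ng/mL final) plus ATP (1.25 mM final); secreted IL-1B measured by AlphaLISA after 16 hr, decreased signal indicating inhibition.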
DT40 TDP1 no CPT = qHTS for Inhibitors of human tyrosyl-DNA phosphodiesterase 1 (TDP1): qHTS in cells in absence of CPT; DT40 Tdp1-/- hTDP1 cells, no CPT, ATP luminescence, 48 h; Potency, µM (series often up to 46.2 µM), for inactives: top-dose activity change, negative = growth inhibition, actives largely listed as inhibitors; actives 15% (n = 420,000); AID 686978, 2013; note: potency is the fitted concentration of half-maximal effect; nearly all actives have a fitted effect of over 55% in size
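Luminescent ATP content (CellTiter-Glo) served as the growth readout. Knockout chicken DT40 cells expressing human TDP1 were exposed to compounds without camptothecin for a minimum 48 hr at 37 °C.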
RORg inh = inhibitors of mouse ROR gamma transcriptional activity; actives 5.4% (n = 310,000); Drosophila S2 Gal4-RORgamma UAS-luciferase reporter, 20 h; P51450; Potency, µM (doses to about 53.6 µM), inactives show at the highest dose activity change, negative = inhibition, hits mostly inhibitors; AID 2551; note: potency is the fitted concentration of half-maximal effect; nearly all actives have a fitted effect of over 60% in size
Target sequence (P51450 whole entry, looked up, the tested form may be a part): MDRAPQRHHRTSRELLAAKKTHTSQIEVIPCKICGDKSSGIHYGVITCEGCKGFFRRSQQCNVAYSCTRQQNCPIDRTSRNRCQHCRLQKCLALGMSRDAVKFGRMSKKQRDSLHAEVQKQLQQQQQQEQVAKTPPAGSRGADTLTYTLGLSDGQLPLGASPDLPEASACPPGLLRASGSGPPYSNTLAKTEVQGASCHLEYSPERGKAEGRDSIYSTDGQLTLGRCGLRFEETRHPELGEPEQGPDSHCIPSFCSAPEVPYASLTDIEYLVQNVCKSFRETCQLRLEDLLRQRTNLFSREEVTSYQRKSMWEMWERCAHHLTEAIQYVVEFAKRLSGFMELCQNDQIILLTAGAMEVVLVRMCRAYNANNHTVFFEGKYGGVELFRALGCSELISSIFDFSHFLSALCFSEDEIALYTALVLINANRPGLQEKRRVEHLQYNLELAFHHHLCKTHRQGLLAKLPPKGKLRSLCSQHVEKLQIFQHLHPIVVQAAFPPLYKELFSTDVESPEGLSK
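Drosophila S2 cells stably expressing Gal4-DBD/mouse RORγ fusion under metallothionein promoter plus UAS-luciferase; compound 1 h, then 700 uM CuSO4 induction for 20 h at ambient temperature; inhibition read as reduced luminescence.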
TDP1 cell CPT = DT40-hTDP1 cell growth loss with CPT. actives 12% (n = 420,000). Potency, µM (titrated, usually from 46.2 µM), for the others: top-dose activity change, negative = growth inhibition, actives largely listed as inhibitors. chicken DT40 Tdp1-/-;hTDP1 cells + 20 nM CPT, ATP luminescence, 48 h; note: potency is the fitted concentration of half-maximal effect; nearly all actives have a fitted effect of over 55% in size
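Chicken DT40 Tdp1-/- cells complemented with human TDP1, 400 cells/well, exposed to compounds plus 20 nM camptothecin for at least 48 h at 37 C; viability read as ATP content by CellTiter-Glo luminescence.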
Gal4-VP16 FLuc = counter-screen for ROR gamma inhibitors: Gal4-VP16 reporter; Drosophila S2 Gal4-VP16 UAS-luciferase, luminescence, 20 h; Potency, µM (top dose mostly 53.6 µM), inactives show at the top dose activity, negative = inhibition, actives largely listed as inhibitors; actives 3.5% (n = 310,000); AID 2546;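 note: Gal4-VP16 expression switched on by copper sulfate through the metallothionein promoter; potency is the fitted concentration of half-maximal effect; nearly all actives have a fitted effect of over 50% in size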
* = called active by the depositor; ? = inconclusive; / = no result given; [ ] = another dose, or the depositor's remark. Unless noted, calls come from the whole dose curve; as a rule, active = well fitted curve in the direction sought with a large enough effect; inconclusive = small, poorly fitted or top-dose-only effect, or another doubt; inactive = no such curve, though single readings can be large; an effect the other way counts as inactive or inconclusive. Unless noted, % is set by controls: 0 for no effect and ±100 for the full control effect.

SMILES | LDHA inh | IL-1B inflam inh | DT40 TDP1 no CPT | RORg inh | TDP1 cell CPT | Gal4-VP16 FLuc
COc1ccccc1N1CCN(/N=C/c2ccc([N+](=O)[O-])cc2)CC1 | -13 | -14 | ? | ? | ? | ?
CC1CCCCN1C(=O)CCNC(=O)Cn1cnc2ccccc2c1=O (stereo unspecified) | -3 | 3 | 1% | -10% | -4% | 5%
CONC(=O)C(NC(=O)c1ccccc1F)C(C)C (stereo unspecified) | 2 | / | / | / | / | /
CCOC(=O)[C@]12CCCC=C1N(Cc1cccc3ccccc13)C(=O)[C@H](CC(=O)NCC1CCCCC1)C2 | 3 | 0 | 23µM* | / | ? | /
CCOC(=O)C1(CC2CCCCO2)CCN(Cc2nc3ccccc3nc2C)CC1 (stereo unspecified) | -7 | 1 | ? | -37% | ? | 5%
CC(C)(CO)NCc1ccc(Br)cc1 | -6 | -4 | ? | 8% | 21µM* | -8%
COc1ccc2[nH]c(=O)c(CNc3ccccc3)cc2c1 | 16 | -6 | ? | 6% | 4.1µM* | -14%
COC(=O)CNC(=O)c1ccc(C)cc1 | -4 | / | / | / | / | /
O=C(O)CCSCc1ccc(Cl)cc1 | -4 | / | / | / | / | /
CN(C)CCNC(=S)NC(c1ccc2c(c1)CCC2)c1cccs1 (stereo unspecified) | -12 | / | / | / | / | /
O=C(Nc1nc(-c2ccccn2)cs1)c1ccc2c(c1)OCCO2 | -1 | 55 | 3.3µM* | 3.2µM* | 3.3µM* | 10µM*
CCNC(=O)c1ccccc1NC(=O)c1cccc(S(=O)(=O)N2CCOCC2)c1 | -7 | 3 | 1% | 3% | 12% | -4%
COC(=O)Cn1c(Nc2ccccc2)nc2c1c(=O)n(C)c(=O)n2C | -5 | / | / | / | / | /
NC(=O)CCN(C(=O)c1ccc(Br)cc1)c1ccc(F)cc1 | -5 | / | / | / | / | /
CN(Cc1cnn(Cc2ccccc2)c1)C(=O)c1cccc(S(=O)(=O)N2CCOCC2)c1 | 0 | 54 | 5.8µM* | / | 7.3µM* | /
S=C(NCc1cccnc1)Nc1ccc(Cl)c(Cl)c1 | -18 | -58* | ? | ? | -19% | ?
CC(Sc1nc(CN2CCOCC2)nc2ccccc12)c1ccccc1Cl (stereo unspecified) | -1 | / | / | / | / | /
COc1ccc(-c2nnn(CC(=O)N(CC(=O)NCCC(C)C)Cc3cccs3)n2)cc1OC | -3 | 19 | ? | 40% | ? | -3%
Cc1ccc(NC(=O)C2CCN(C(=O)OC(C)(C)C)CC2)cc1S(=O)(=O)N1CCCCC1 | 3 | -5 | -51% | / | ? | /
CSc1nnc2c3ccccc3c3ccccc3c2n1 | 2 | 30 | 18µM* | 2% | 15µM* | -6%
COc1ccc2oc(=O)c(C(=O)Nc3ccccc3O)cc2c1 | 2 | -9 | ? | 8.9µM* | 2% | ?
COc1ccc(Oc2coc3cc(OCc4ccccc4)ccc3c2=O)cc1 | 7 | / | / | / | / | /
CCCN(CC(=O)Nc1ccccc1C)C(=O)CCN1C(=O)c2cccc([N+](=O)[O-])c2C1=O | 1 | -51* | -19% | / | 6% | /
O=C(NCCc1c[nH]c2ccccc12)C(=O)NCC1OCCCN1S(=O)(=O)c1ccc(F)cc1 (stereo unspecified) | -4 | 0 | ? | 31% | 18µM* | -11%
Cc1cccc(-n2c(-c3ccco3)nc3nc4ccccc4nc32)c1 | / | / | / | 4% | / | -4%
SMILES | LDHA inh | IL-1B inflam inh | DT40 TDP1 no CPT | RORg inh | TDP1 cell CPT | Gal4-VP16 FLuc
COc1ccc(C2=NN(C(=O)c3cccs3)C(c3ccc4nccnc4c3)C2)cc1OC (stereo unspecified) | -6 | / | / | / | / | /
COCCNC(=O)c1cccc(OC2CCN(Cc3ccc(C(C)C)cc3)CC2)c1 | 0 | -69* | ? | 42% | ? | -1%
CCOC(=O)CSc1nnc(NCC(=O)OC(C)C)c(=O)[nH]1 | 4 | 14 | 23µM* | -21% | 10µM* | 1%
CCOCCCNC(=O)C(c1ccc(C)cc1)N(Cc1cccs1)C(=O)CCc1cc(C(C)(C)C)c(O)c(C(C)(C)C)c1 (stereo unspecified) | 15 | / | / | / | / | /
Cn1cccc1/C=N/NC(=O)c1sc2cc(Cl)ccc2c1Cl | / | / | / | 0.71µM* | / | 0.56µM*
CCOc1ccc(S(=O)(=O)NCc2ccncc2)cc1NC(=O)c1ccccc1 | -13 | -9 | 1.2µM* | / | 3.7µM* | /
CCOC(=O)c1c(C)n(C)c2ccc(OCC(O)Cn3nc(C)c(Br)c3C)cc12 (stereo unspecified) | -6 | -6 | 18µM* | 4% | 21µM* | -6%
Fc1ccccc1OCCCCN1CCCCC1 | -21 | 15 | 12% | -11% | 2% | -6%
Fc1ccc(N/N=C/c2ccc(Cl)cc2Cl)c(F)c1 | 3 | / | / | / | / | /
O=C(NCCCc1nc2ccccc2n1CCCOc1ccccc1)C1CCCCC1 | -1 | / | 10µM* | / | 11µM* | /
O=C(Cc1ccc(Br)cc1)Nc1cccc(-c2cn3c(n2)SCC3)c1 | 2 | -76* | ? | 25% | ? | 3%
CC(=O)NC(C(=O)NCc1ccccc1)C1CCCC1 (stereo unspecified) | 1 | / | / | / | / | /

From PubChem BioAssay
